Screening data as filed in PubChem.
KB-3-1 cytotox: KB-3-1 parental cell cytotoxicity. KB-3-1 viability, CellTiter-Glo ATP luminescence, 72 h. Potency, µM (top dose mostly 46.1 µM), usual class: cytotoxic. 1.4% of 400,000 active. AID 1347075; also: % is scaled to controls: 0 for no effect and ±100 for the full control effect; nearly all actives have a fitted effect of over 60% in size
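Cytotoxicity in the drug-sensitive parental line KB-3-1 was scored as loss of CellTiter-Glo luminescence following 72 h incubation with compound. Values come from curve fitting of normalized concentration-response data.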
KB-V1 cytotox: KB-V1 MDR subline cytotoxicity. KB-V1 MDR cells viability, CellTiter-Glo, 72 h. Potency, µM (titrated, usually from 46.1 µM), most hits filed as cytotoxic. AID 1347076. 3.4% of 400,000 active; also: % is scaled to controls: 0 for no effect and ±100 for the full control effect; nearly all actives have a fitted effect of over 60% in size
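Cytotoxicity via CellTiter-Glo luminescence after 72 h compound exposure at 37 degrees C. Cells: drug-selected KB-V1 line, DMEM phenol-red free plus 10% FBS. Compounds tested at multiple concentrations; normalized data fitted to concentration-effect curves.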
MCF10A rereplic: inducers of DNA re-replication in MCF 10A breast cells; Potency, µM (top dose mostly 46.1 µM), for the others: at the highest dose activity, positive = re-replication, hits mostly activators; 2.9% of 350,000 active; AID 624296; MCF 10A DNA re-replication, Hoechst nuclear intensity, 48 h; also: % of control where 0% means no effect; nearly all actives have a fitted effect of over 50% in size
PINK1 expr mod: changes PINK1 expression | 0.2% of 410,000 active | Potency, µM (series often up to 76.6 µM), without a hit: at the top dose activation (PINK1 increase), usual class: activators | PINK1 immunofluorescence, high-content cytometry, 24 h | AID 624263; active = well fitted activation curve with a large enough effect; inconclusive = small, poorly fitted or top-dose-only effect; cell line not stated here; also: % of control where 0% means no effect; nearly all actives have a fitted effect of over 65% in size
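Fluorescence from anti-PINK1 antibody, together with nuclear and cell stains, was scanned on a laser-scanning cytometer. Before staining, stable-line cells were incubated 24 hours with compounds at 5 concentrations; primary antibody 12 h at 10 degrees C.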
SW480 rereplic: DNA re-replication induction in SW480 cells; AID 624297; 1.8% of 340,000 active; SW480 DNA re-replication, Hoechst DNA content imaging, 48 h; Potency, µM (doses to about 46.1 µM), for the others: top-dose re-replication activation, usual class: activators; also: % of control where 0% means no effect; nearly all actives have a fitted effect of over 55% in size
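Image-based DNA-content assay: after two days of treatment, nuclei were labelled with the DNA dye Hoechst and imaged, and hits were compounds raising the count of nuclei showing high fluorescence intensity.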
* = called active by the depositor; i = inactive; ? = inconclusive; nt = no result given; ! = not confirmed by another sample; [ ] = dose if it differs, or a comment. Hits are enriched below; roughly 6.7% of the tested compounds scored in any of these assays. Unless noted, calls follow the shape of the dose curve; as a rule, active = well fitted curve in the direction sought with a large enough effect; inconclusive = small, poorly fitted or top-dose-only effect, or another doubt; inactive = no such curve, though single readings can be large; an effect the other way counts as inactive or inconclusive. Potency is read from the fitted curve at half-maximal effect.

SMILES | KB-3-1 cytotox | KB-V1 cytotox | MCF10A rereplic | PINK1 expr mod | SW480 rereplic
CCOc1ccc(Nc2nc(N)c(C(=O)c3ccccc3Cl)s2)cc1 | nt | nt | nt | 1.0% | nt
Cc1ccc(-n2c(=O)c3c(cnn3C)n(CC(=O)Nc3cc(C)ccc3C)c2=O)cc1 | i | i | nt | 0.9% | nt
O=C(Nc1cc(C(=O)N2CCCC2)ccc1N1CCCC1)c1ccccc1F | i | 3.66µM* | -6.3% | -0.6%[38.3 µM] | -0.5%
Cc1ccc(C(=O)NCC(=O)N(C)CC(=O)Nc2ccccc2Br)s1 | i | 20.6µM* | -1.5% | -0.6% | -3.9%
CCc1ccccc1NC(=O)CCCn1c(=O)c2cccn2c2ccccc21 | nt | nt | nt | 4.0% | nt
COc1ccc2c(c1OC)OCC2C (configuration not stated) | ? | 14.6µM* | ? | 13.7% | 8.1%
COc1ccc(OC)c2nc3c(C(=O)NCCN(C)C)cccc3nc12 | ? | 20.6µM* | ? | -6.9% | ?
COc1cccc(C2CC(c3ccc(Br)cc3)=NN2C(=O)c2ccncc2)c1OC (configuration not stated) | 18.4µM* | ? | ? | 10.0% | -40.0%
CC(NC(=O)C(=O)N1CCCCC1)C(c1cccs1)N1CCN(C)CC1 (configuration not stated) | i | i | 7.1% | -1.7% | -17.3%
CCCCOC(=O)c1ccc(Nc2nc3ccc(C)cc3n3cnnc23)cc1 | i | i | nt | 1.0% | nt
OC(COc1cccc2ccccc12)CN1CCN(c2ccc(Cl)cc2)CC1 (configuration not stated) | i | ? | ? | ? | -14.8%
CC1(Cc2ccc(Cl)c(Cl)c2)C(=O)Nc2ccc(S(=O)(=O)NC3CCCCC3)cc21 (configuration not stated) | ? | 18.4µM* | nt | 3.8% | nt
COc1ccc(OC)c(NC(=O)N(C)CCc2c(C)nn(C)c2C)c1 | i | i | nt | 2.8% | nt
CC(=O)c1c(CSc2ccccc2)oc2ccc(O)c(CN(C)C)c12 | i | i | ? | 0.0% | 13µM*
O=C(NCC1CCCO1)c1ccc(NC(=O)c2ccc([N+](=O)[O-])cc2)cc1 (configuration not stated) | i | i | -13.7% | 3.7% | 1.8%
O=C(Nc1nnc(-c2ccccc2Cl)o1)c1ccc(S(=O)(=O)N2CCCCCC2)cc1 | ? | 8.2µM* | 3.98µM* | 0.2% | ?
CN(C)c1ccc(NC(=O)c2ccc3c(c2)nnn3C)cc1 | i | i | ? | 3.0% | 16.4µM*
Cc1cc(=O)oc2c(C)c(OC(C)C(=O)Nc3ccc(N4CCC(C)CC4)cc3)ccc12 (configuration not stated) | i | i | -0.3% | 5.5% | 17.5%
Cc1nn(CCC(=O)NNC(=S)NCC(C)C)c(C)c1Br | i | i | -3.8% | 2.1%[38.3 µM] | 3.66µM*
Cc1ccc(CNC(=O)c2cnn3c(C)c(Cc4c(F)cccc4Cl)c(C)nc23)cc1 | i | i | nt | 1.2% | nt
c1ccc(N2CC3CCc4ccccc4C3=N2)cc1 (configuration not stated) | i | i | 20.6µM* | 7.1% | 7.31µM*
CC1CCC(NC(=O)C2CCN(c3nc4ccccc4s3)CC2)CC1 (configuration not stated) | ? | 7.31µM* | 16.9% | 16.3% | -9.6%
O=C(O)CN1C(=O)/C(=C/C=C/c2ccccc2)SC1=S | i | i | 6.9% | -0.6% | -14.6%
O=C1C=CC(=Nc2cccc3c2C(=O)c2ccccc2-3)O1 | ? | i | ? | -0.7% | 23.1µM*
COc1ccc(NC(=O)N2CCCC2C(=O)Nc2ccc(C)cc2C)cc1 (configuration not stated) | i | i | 6.8% | -2.0% | 1.0%
SMILES | KB-3-1 cytotox | KB-V1 cytotox | MCF10A rereplic | PINK1 expr mod | SW480 rereplic
CCN(CC)CCC(O)(c1ccc2c(c1)OCO2)c1cc(OC)c(OC)c(OC)c1 (configuration not stated) | i | i | -1.1% | -0.1% | -7.8%
Fc1cc(F)c2nc(Nc3nc4cc5c(cc4s3)OCO5)sc2c1 | i | i | 14.6µM* | -1.3% | -17.2%
Cc1ccc(C2CC(c3ccccc3)=NN2c2ccccc2)o1 (configuration not stated) | i | i | 18.4µM* | 18.9% | 14.6µM*
Cc1ccc(S(=O)(=O)/N=C(/Nc2ccc([N+](=O)[O-])cc2[N+](=O)[O-])c2ccccc2)cc1 | i | 16.4µM* | ? | 35.5µM* | 1.1%
CCN(CC)CCNc1nc(SC)nc2sc3c(c12)CCN(C)C3 | i | ? | ? | -0.7% | ?
CN(C)c1ccc(/C=C/c2ccc3ccccc3[n+]2[O-])cc1 | i | ? | nt | 5.4% | nt
NCC1CCN(c2nc3ccccc3c3c2CCCC3)CC1 | 23.1µM* | 14.6µM* | ? | -2.0% | ?
Cc1ccc(-c2csc(N(CC3CCCO3)C(=O)c3ccco3)n2)cc1 (configuration not stated) | ? | ? | 20.6µM* | 3.6% | ?
COc1cccc(C(C(=O)NC2CCCCC2)N(C(=O)c2csnn2)C2CC2)c1 (configuration not stated) | i | i | -16.3% | 2.7% | -11.9%
Cc1ccsc1/C=C/C1=Cc2c(sc(NC(=O)CSc3n[nH]c(N)n3)c2C#N)C(C)(C)C1 | i | i | ? | 4.8%[38.3 µM] | 14.6µM*
COC(=O)C1CCCCN1Cc1nc(N(C)C)c2ccccc2n1 (configuration not stated) | nt | nt | nt | -0.6% | nt
Cc1ccc(-c2c(CN3CCN(c4cccc(C)c4)C(C)C3)csc2C)cc1 (configuration not stated) | nt | nt | nt | 1.3% | nt
CCOc1cc(CNCCc2ccc(S(N)(=O)=O)cc2)ccc1OCc1ccc(Cl)cc1 | ? | ? | ? | -4.4% | ?
COc1cc(C(=O)Nc2ccc(N(C)C)cc2)cc(OC)c1OC | i | i | -4.1% | 11.2µM* | 10.4%
C[C@H](CO)N1C[C@H](C)[C@@H](CN(C)Cc2ccc(C(=O)O)cc2)Oc2c(cccc2N(C)C)C1=O | i | i | -1.7% | 0.3% | -17.6%
COCCCn1c(=O)c2ccccc2n(Cc2cc(C(=O)OC)ccc2OC)c1=O | i | i | -5.6% | 0.5% | -1.6%
COc1ccc(C(c2nnnn2Cc2ccccc2)N2CCN(C(=O)c3ccco3)CC2)cc1 (configuration not stated) | i | i | 0.2% | -0.6% | 2.4%
O=C(Nc1cc(Cl)ccc1F)c1ccc(-n2cncn2)c([N+](=O)[O-])c1 | i | i | -1.7% | 5.2% | 65.3%
O=C1NC(=S)SC1=Cc1ccc(Cl)cc1 | i | i | 9.2µM* | ? | ?
O=C1N(c2ccccc2C(F)(F)F)OC1(Cc1ccccc1)c1ccccc1 (configuration not stated) | i | i | ? | -1.3% | ?
COC(=O)C1CCN(S(=O)(=O)c2cc3c4c(c2)CCN4C(=O)CC3)CC1 | i | i | 9.3% | 0.1% | 2.2%
COc1ccc(Oc2c(C(F)(F)F)oc3c(CN4CCCC(C)C4)c(O)ccc3c2=O)cc1 (configuration not stated) | nt | nt | nt | 1.5% | nt
Clc1nnc2ccc(-c3ccccc3)nn12 | 23.1µM* | 16.4µM* | 27.2% | -8.8%[38.3 µM] | 1.3%
Cc1ccc(C(=O)N/C(=C/c2ccc(-c3cccc([N+](=O)[O-])c3)o2)C(=O)NC(C)(C)C)cc1 | i | i | 7.2% | -0.2% | 12.0%
Cn1cnnc1SCC(=O)N1CCc2ccccc2C1 | i | i | nt | -1.0% | nt
O=C(/C=C/c1c(Cl)cccc1Cl)NCCCn1ccnc1 | i | i | 23.1µM* | -0.5% | ?
COc1ccccc1N1CCN(C(=O)C(NS(=O)(=O)c2cccs2)c2ccccc2)CC1 (configuration not stated) | i | 4.61µM* | -3.6% | -0.8%[38.3 µM] | -6.0%
